These results are taken from PubChem BioAssay.

The test concerns wheat germ agglutinin (Triticum aestivum), Alexa647-labelled. The experiment in a line: Alexa647-WGA lectin binding to printed small molecules – biochemical, small-molecule microarray, 635/667 nm fluorescence, artefact control for SMM control-protein annotation, profiling panel (AID 1140).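 Further: score merges 667 nm feature emission with signal to noise over triplicate slides.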 The following applies: WGA-A647 binding, 635 nm fluorescence, higher = more signal.
On to `CN(C)C(=O)[C@@]1(Cc2ccccc2)COC(c2ccc(OCCCO)cc2)=N1`, for which the composite z-score is 0.298.

Regarding `CO[C@H]1O[C@H](CO)[C@@H](OC(=O)CCc2ccccc2)[C@H](OC(=O)c2cc3ccccc3[nH]2)[C@H]1OC(=O)c1cc2ccccc2[nH]1`, the composite z-score worked out at 0.726.

Compound `CN1C(=O)C2C=CC(C(O)c3cc(C(F)(F)F)cc(C(F)(F)F)c3)N(Nc3ccccc3)C2C1=O` (stereo unspecified) came in with a composite z-score of 0.225.

With `COCCOC(=O)N1C(=O)[C@@]2(c3cc(C#CCCO)ccc31)[C@H](C(N)=O)[C@H]1C(=O)O[C@H](c3ccccc3)[C@H](c3ccccc3)N1[C@@H]2c1ccc(OCCO)cc1`, the composite z-score was 0.583.

Consider `COCCOC(=O)N1C(=O)[C@@]2(c3cc(C#Cc4ccc(OC)cc4)ccc31)[C@H](C(=O)NC[C@H](O)c1ccccc1)[C@H]1C(=O)O[C@H](c3ccccc3)[C@H](c3ccccc3)N1[C@@H]2c1ccc(OCCO)cc1`, for which the composite z-score came to 0.815.

On to `COCCOC(=O)N1C(=O)[C@@]2(c3cc(C#CCNC(N)=O)ccc31)[C@H](c1ccc(OCCO)cc1)N1[C@H](c3ccccc3)[C@H](c3ccccc3)OC(=O)[C@H]1[C@@H]2C(N)=O`, for which the composite z-score was 0.673.

`CC(=O)NCCCC[C@@H]1NC(=O)[C@H]2C[C@@H](C(=O)NCCCCCNC(=O)CS)[C@@H](c3cccc(OCCO)c3)N2C1=O`: the composite z-score came to 0.29.

Consider `O=C1O[C@H](c2ccccc2)[C@H](c2ccccc2)N2[C@H]1[C@@H](C(=O)N1CCCCCCC1)[C@]1(C(=O)Nc3ccc(C#CC4(O)CCCCCC4)cc31)[C@H]2c1ccccc1OCCO`, for which the composite z-score is 1.71.

Compound `COCCCNC(=O)[C@@]1(c2ccc([N+](=O)[O-])cc2)CC(=O)N(CC23CC4CC(CC(C4)C2)C3)[C@@H]1c1ccc(CO)cc1I` displayed a composite z-score of 0.47.

`COc1ccc(C#Cc2ccc3c(c2)[C@]2(C(=O)N3)[C@H](C(=O)N3CCCCCCC3)[C@H]3C(=O)O[C@H](c4ccccc4)[C@H](c4ccccc4)N3[C@@H]2c2ccc(O)cc2)cc1` showed a composite z-score of 0.983.

As to `C=C(/C(=C/C[C@H](OC(=O)c1ccncc1)c1cccc(OCCO)c1)c1cnc2ccccc2c1)C(C)C`, the composite z-score was found to be 1.33.

For the compound `CCCCCCCCCCC(O)C1C=CC2C(=O)N(C)C(=O)C2N1Nc1cc(OC)c(OC)c(OC)c1` (stereo unspecified), the composite z-score worked out at 0.458.

For `Nc1cc(Br)ccc1C(=O)O`, the composite z-score is 0.863.

`CN(C)C(=O)[C@]1(CCS(=O)(=O)c2ccccc2)N=C(c2ccc(OCCCO)cc2)O[C@@H]1c1ccccc1` returned a composite z-score of -0.0414.

`O=C1N(CCS(=O)(=O)c2ccccc2)Cc2ccccc2[C@@H]2OC(c3ccc(OCCCO)cc3)=N[C@]12CCS(=O)(=O)c1ccccc1` registered a composite z-score of 0.817.

`COc1ccc([Si](C)(C)[C@H]2[C@H](CC(=O)N3Cc4ccccc4C[C@H]3CO)O[C@@]3(C(=O)N(Cc4ccc(N5C(=O)c6cccc7cccc5c67)cc4)c4ccccc43)[C@@H]2C)cc1` gave a composite z-score of 0.237.

In turn, `COCC1=C2[C@@H](CCc3ccccc3)OB(O)C[C@@H]2[C@@H]2C(=O)N(C)C(=O)[C@@H]2C1` had a composite z-score of -0.098.

In turn, `CC(C)OC(=O)CC(=O)CC(O)c1ccc([N+](=O)[O-])cc1` (stereo unspecified) yielded a composite z-score of 0.518.

On to `CC(C)C(=C=CC[C@@H](O)c1cccc(OCCO)c1)C[C@@H](O)c1ccccn1`, for which the composite z-score worked out at 0.782.

For `C=CCC(OC(C)=O)[C@@H]1[C@@H](N(Cc2cccc3ccccc23)C(=O)c2cccc3ccccc23)c2cc(OCCCO)ccc2N1C(=O)c1ccc2ccccc2c1` (stereo partly specified), the composite z-score is -0.223.

The compound `CC(=O)N1CC(C(O)C2C=CC3C(=O)NC(=O)C3N2Nc2ccc(Cl)cc2Cl)c2ccccc21` (stereo unspecified) registered a composite z-score of 1.14.

Regarding `COC(=O)[C@@]1(Cc2ccc(F)cc2)[C@H]2c3cc(C(=O)N(C)C)n(Cc4c(CO)[nH]cc(C)c4=O)c3C[C@H]2CN1C(=O)c1ccccc1`, the composite z-score was 0.406.

Compound `CC(C)[C@H]1NC(=O)[C@@]23C(=O)N[C@@H](Cc4ccccc4)C2[C@H](C)[C@@]2(C)O[C@H]2C3/C=C/CCC/C=C/CNC(=O)[C@H](Cc2ccccc2)NC1=O` (stereo partly specified) gave a composite z-score of -0.755.

The compound `CCOC(=O)C[C@H]1[C@H](OC(=O)c2ccccc2-c2ccccc2)[C@@H](NC(=O)c2ccccc2)c2cc(OCCCO)ccc2N1C(=O)c1ccccc1` returned a composite z-score of 0.0533.

As to `COC(=O)[C@@]1(Cc2ccccc2CN=[N+]=[N-])N=C(c2ccc(OCCCO)cc2)O[C@H]1c1ccccc1`, the composite z-score was found to be 0.255.

In turn, `C=C(COC)C(=O)CC[C@@H](OC(=O)c1cccnc1)c1ccccc1OCCO` came in with a composite z-score of 0.287.

Turning to `CC1CC/C=C\[C@H]2OC34C=CCN(CCN5CCOCC5)C(=O)[C@H]3N(C(C)CO)C(=O)[C@@H]4C2C(=O)O1` (stereo partly specified), the composite z-score was -0.928.

For the compound `[N-]=[N+]=NCc1ccccc1[C@H]1OC(c2ccc(OCCCO)cc2)=N[C@@]1(CCS(=O)(=O)c1ccccc1)C(=O)NCc1ccccc1`, the composite z-score is 0.703.

Compound `COc1ccc([Si](C)(C)[C@H]2[C@H](CCO)O[C@@]3(C(=O)N(Cc4ccc(N5C(=O)c6ccccc6Oc6ccccc65)cc4)c4ccccc43)[C@@H]2C)cc1` registered a composite z-score of 0.0124.

Take `O=C(NCC(O)CO)[C@@]1(CCS(=O)(=O)c2ccccc2)COC(c2ccc(OCCCO)cc2)=N1` (stereo partly specified): the composite z-score was found to be 0.41.

`C=CCC(OC(C)=O)[C@@H]1[C@@H](N(Cc2cccc3ccccc23)C(=O)Cc2ccc(F)cc2)c2cc(OCCCO)ccc2N1C(=O)c1ccc(-c2ccccc2)cc1` (stereo partly specified) displayed a composite z-score of 0.507.

Regarding `C=CCNC(=O)[C@@H]1[C@H]2C(=O)O[C@H](c3ccccc3)[C@H](c3ccccc3)N2[C@H](c2ccc(O)cc2)[C@@]12C(=O)N(C(=O)OCCOC)c1ccc(C#CCCO)cc12`, the composite z-score came out at 0.862.

The compound `C=CCNC(=O)[C@@H]1[C@H]2C(=O)O[C@H](c3ccccc3)[C@H](c3ccccc3)N2[C@H](c2ccc(OCCO)cc2)[C@@]12C(=O)N(C(=O)OCCOC)c1ccc(C#CCCO)cc12` had a composite z-score of 0.719.

For `C=CCOC(=O)[C@H]1[C@@H]2C(=O)O[C@@H](c3ccccc3)[C@@H](c3ccccc3)N2[C@@H](c2ccc(OCCOC(=O)[C@H]3C[C@H]4C(=O)N[C@@H](CCCCNC(C)=O)C(=O)N4[C@H]3c3cccc(OCCO)c3)cc2)[C@]12C(=O)Nc1ccc(I)cc12`, the composite z-score came to 0.0811.

Take `COCCOC(=O)N1C(=O)[C@@]2(c3cc(C#CC4=CCCCC4)ccc31)[C@H](c1ccc(O)cc1)N1[C@H](c3ccccc3)[C@H](c3ccccc3)OC(=O)[C@H]1[C@@H]2C(=O)NC[C@H](O)c1ccccc1`: the composite z-score amounted to 0.781.

The compound `CN1C(=O)C2C=CC(C(O)c3ccc(I)cc3)N(Nc3ccccc3)C2C1=O` (stereo unspecified) showed a composite z-score of 0.86.
